Assay outcomes deposited in PubChem BioAssay by several laboratories.
Compounds with a hit are over-represented: about 7.9% of the library has one in this group of screens.
HER2 expr 66K: inhibitors of Her2 protein expression, primary screen, SKBR-3 cells, AlphaScreen, 66K library | HER2 level % of control, % at 10 µM | 0.69% of 65,000 active | AID 645, 2007 | SKBR-3 HER2 protein level, 18-24 h; hits give low values | Receptor tyrosine-protein kinase erbB-2 (Homo sapiens), P04626;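 active means HER2 level under 5% of the carrier-only control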;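 further: lower value means stronger loss of Her2 protein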
M1 ag: M1 muscarinic receptor agonists, primary screen, CHO-M1 cells, Fluo-4 calcium, agonist mode; 3% of 64,000 active; B-score at 10 µM; AID 626, 2007; Fluo-4 calcium fluorescence; hits give high values;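 active means fluorescence rise, raw or as B-score row- and column-corrected plate score, outside the 99.7% band of its plate's samples, either direction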
PLAP act: PLAP enzyme activators, biochemical, luminescence, HTS | Alkaline phosphatase, placental type (Homo sapiens), P05187 | purified PLAP enzyme, luminescent substrate read-out; hits give high values | activation fold at 20 µM | 1.2% of 96,000 active | AID 696, 2007; in the data active means activation fold above about 2
Target sequence (P05187 whole entry, looked up): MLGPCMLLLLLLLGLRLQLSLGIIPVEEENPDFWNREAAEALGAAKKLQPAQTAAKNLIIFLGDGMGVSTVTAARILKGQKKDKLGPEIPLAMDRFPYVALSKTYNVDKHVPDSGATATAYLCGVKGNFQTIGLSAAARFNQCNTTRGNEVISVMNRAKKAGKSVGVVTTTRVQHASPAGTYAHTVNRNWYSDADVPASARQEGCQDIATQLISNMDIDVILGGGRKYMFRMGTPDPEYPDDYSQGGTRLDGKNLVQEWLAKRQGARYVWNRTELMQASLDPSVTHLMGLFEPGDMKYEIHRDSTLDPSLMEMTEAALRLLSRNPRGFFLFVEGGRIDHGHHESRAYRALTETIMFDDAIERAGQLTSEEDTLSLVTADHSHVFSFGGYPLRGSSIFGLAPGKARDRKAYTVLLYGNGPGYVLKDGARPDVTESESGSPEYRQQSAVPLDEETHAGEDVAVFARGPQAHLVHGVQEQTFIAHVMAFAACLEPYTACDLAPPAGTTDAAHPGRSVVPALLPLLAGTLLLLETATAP
Cav32 inh: Cav3.2 calcium influx blockers – cell-based, Fluo-4 calcium fluorescence, FDSS, MLSMR library, primary screen; Voltage-dependent T-type calcium channel subunit alpha-1H (Homo sapiens), O95180; Cav3.2-expressing cells; hits give low values; B-score at 10 µM; 4% of 100,000 active; AID 449739, 2010;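 active means single-dose well whose peak fluorescence ratio is a statistical outlier from its plate by either plate-standardised score or position-corrected B-score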
M1 antag: antagonists of rat M1 muscarinic receptor; Muscarinic acetylcholine receptor M1 (Rattus norvegicus), P08482; CHO-M1 cells, Fluo-4 calcium, ACh EC80 antagonist mode; hits give low values; B-score at 10 µM; 3.4% of 64,000 active;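 active means calcium fluorescence response, raw or row-and-column corrected B-score, differing from the plate sample mean either way at a set confidence level, mostly lower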
A number is an active result; n = inactive; x = not tested or not shown.

SMILES | HER2 expr 66K | M1 ag | PLAP act | Cav32 inh | M1 antag
CS(=O)(=O)N1CCN(c2nnc(-c3ccccc3)c3ccccc23)CC1 | n | n | n | n | n
Cc1ccc(-c2nnn(CC(=O)N(CC3CCCO3)C(C(=O)NC(C)(C)C)c3ccc(F)cc3)n2)o1 (stereo not given) | n | n | x | n | n
Cc1ccc(-c2nnc(SCC(=O)N3CC(C)CC(C)C3)o2)cc1C (stereo not given) | n | n | x | n | n
Clc1cccc(-c2nnc(SCc3nc4ccccc4[nH]3)n2Cc2ccco2)c1 | n | x | 2.2 | -5.4 | x
c1ccc(N2CCN(c3ncnc4c3oc3ccccc34)CC2)cc1 | n | n | n | x | n
Cc1ccccc1OCC(=O)Nc1ccccc1N1CCCCC1 | n | n | n | n | n
O=C(Cc1cccc2ccccc12)NNC(=O)Nc1cccc(Cl)c1 | x | x | n | -7.9 | x
CCN(Cc1ccccc1)S(=O)(=O)c1ccc(S(=O)(=O)N(Cc2cccc(OC)c2)CC2CCCO2)cc1 (stereo not given) | x | x | n | -6.72 | x
COc1ccccc1OCC(=O)Nc1oc(-c2ccccc2)c(-c2ccccc2)c1C#N | n | n | n | -6.91 | n
Cc1ccc(-n2ncc3c(NCCCOC(C)C)ncnc32)c(C)c1 | n | n | x | n | n
CCCC(=O)Nc1cc(C)c2c(=O)oc3ccccc3c2n1 | n | n | x | -3.9 | n
Cc1cc(C(=O)CSc2nnc(N)s2)c(C)n1-c1c(C)n(C)n(-c2ccccc2)c1=O | x | x | n | n | x
CNc1oc(-c2cccs2)nc1C#N | n | n | n | x | n
Cc1cc(C)c2c(-n3cccc3)c(C(=O)NNS(=O)(=O)c3ccc(Cl)cc3)sc2n1 | x | x | n | -5.1 | x
Cc1c(Cl)cccc1NC(=S)NCCC(c1ccccc1)c1ccccc1 | x | x | x | -6.86 | x
CCCCN(CCCC)S(=O)(=O)c1ccc(C(=O)Nc2nnc(COC)o2)cc1 | -17 | n | n | n | n
COc1ccc(O)c(/C=N\NC(=O)CCn2nnc3ccccc32)c1 | x | x | 2.1 | n | x
CCc1nnc(NC(=O)c2ccc(S(=O)(=O)N(CC)Cc3ccccc3)cc2)o1 | n | n | n | -4.4 | n
CCC1(CC)Cc2ccccc2C(Nc2c(C)n(C)n(-c3ccccc3)c2=O)=N1 | x | x | 2 | n | x
Nc1ccccc1-c1nnc(SCc2ccccc2F)[nH]c1=O | n | n | n | n | n
O=C(NCC(=O)N(CCc1ccccc1)C(C(=O)NC1CCCC1)c1cccnc1)c1ccco1 (stereo not given) | -19.0 | n | n | n | n
CCC(C)[C@H](N)c1nnc(SCC(=O)Nc2cccc(Cl)c2)o1 (stereo not given in full) | n | n | 2.5 | n | n
CCOC(=O)C1=C(C)OC(N)=C(C#N)C1c1ccoc1 (stereo not given) | n | n | n | n | n
O=C(NCc1ccccc1)C1=C[C@@H](c2coc3ccccc3c2=O)C[C@@H](OCCCCO)O1 | x | x | x | n | x
Cc1ccc(C(C(=O)NC2CCCCC2)N(CCC(C)C)C(=O)CNC(=O)c2ccco2)o1 (stereo not given) | n | n | n | -4.73 | n
SMILES | HER2 expr 66K | M1 ag | PLAP act | Cav32 inh | M1 antag
O=C(Nc1nnc(CC(=O)N2CCCC2)s1)c1cnccn1 | n | x | x | x | x
NC(=O)CC(NC(=O)Cc1ccc(Br)cc1)c1ccc(N2CCC(Cc3ccccc3)CC2)c([N+](=O)[O-])c1 (stereo not given) | x | x | x | n | x
OC(CN1C2=NCCN2c2ccccc21)c1ccc2c(c1)OCO2 (stereo not given) | n | n | n | n | n
CCCC(O)(CCN1CCCCC1)c1ccc(OCC)cc1 (stereo not given) | x | x | n | n | x
CCOC(=O)C1=C(C)N=C2SC(C)C(=O)N2C1c1ccc(C(=O)OC)cc1 (stereo not given) | n | n | n | -7.5 | n
O=C(NCC1CC1)c1onc(CSc2ccncc2)c1C(=O)NCC1CC1 | x | x | x | n | x
O=C1c2ccsc2SCCN1Cc1c(Cl)cccc1Cl | x | x | n | -5.63 | x
ONC(=Nc1ccc(Cl)cc1)c1ccccc1 | x | x | n | x | x
COc1ccc2cc(CN(CC3CCCO3)S(=O)(=O)c3ccccc3Cl)c(=O)[nH]c2c1 (stereo not given) | x | x | 2 | x | x
C=CCn1cnc2c(c1=O)c1nc3ccccc3nc1n2/N=C/c1cccc(OC)c1 | n | n | n | x | n
Cc1nnc2ccc(N3CCN(C(=O)c4ccccc4)CC3)nn12 | n | n | n | n | n
CC1CC(C)CN(c2nc3c(c(=O)[nH]c(=O)n3C)n2CCSc2nc3ccccc3o2)C1 (stereo not given) | n | n | x | x | n
CC1(C)CC(=O)C2=C(C1)OC1=C(C(=O)CC(C)(C)C1)C2c1ccc(O)cc1O | -0.6 | 158 | n | -4.69 | n
COC(=O)C1=C(N)Oc2cc(C)n(CC3CCCO3)c(=O)c2C1c1ccccc1OC (stereo not given) | n | n | n | n | n
CCN(CC)S(=O)(=O)c1ccc(C(=O)NCc2nnc(SCC(=O)OC)n2C)cc1 | n | n | n | -3.8 | n
Cc1cccc(NC(=O)CN2NS(=O)(=O)c3ccccc3C2=O)c1 | x | x | n | n | x
COc1ccc(-n2c(SCC(=O)Nc3sc4c(c3C#N)CCCC4)nnc2-c2ccccc2OC)cc1 | x | x | x | -6.3 | x
O=C(CSc1nc(N2CCCCC2)nc(N2CCCCC2)n1)N1CCN(c2ccccc2)CC1 | n | n | n | -8.8 | n
CCc1ccc(N/C(SCc2ccccc2C)=C(/C#N)C(=O)NCc2ccco2)cc1 | x | x | n | -5.4 | x
CCOC(=O)C1=NN(C(=O)Nc2ccc(OC)cc2)C2C(=O)N(c3cccc(C(F)(F)F)c3)C(=O)C12 (stereo not given) | x | x | n | n | x
COc1ccc(C2(O)CCN(CC(=O)Nc3nccs3)CC2)c(OC)c1 | n | n | 2.4 | -4.7 | n
CCCC(=O)Nc1sc(C)c(-c2ccc(C(C)CC)cc2)c1C#N (stereo not given) | x | x | n | n | x
Cc1ccc(-c2nc(CS(=O)(=O)CC(=O)N3CCc4ccccc4C3)c(C)o2)cc1 | n | n | n | -9 | n
COc1ccc(-c2nc(CN3CCCC(C(=O)NC4CCCC4)C3)c(C)o2)cc1 (stereo not given) | x | x | n | n | x
COc1ccc(-c2nc(-c3ccccc3)c(-c3cccs3)[nH]2)cc1OC | x | x | 2 | n | x
SMILES | HER2 expr 66K | M1 ag | PLAP act | Cav32 inh | M1 antag
CC(C)C(=O)N1CCN(c2ccccc2NC(=O)Cc2ccc(Cl)cc2)CC1 | n | n | n | -5 | n
CCOC(=O)C1C(=O)NC(N2CCCCC2)=NC1c1ccco1 (stereo not given) | n | n | n | n | n
CCC(C(=O)NC(C)(C)C)N(C(=O)Cn1nnc(-c2ccccc2F)n1)c1cccc2c1CCCC2 (stereo not given) | x | x | n | n | x
COC(=O)C1=CN(CCCN2CCCC2=O)C=C(C(=O)OC)C1c1ccccc1C(F)(F)F | n | n | 2.1 | n | n
CCCNC(=O)COc1ccc(S(=O)(=O)Nc2ccc(C)cc2)cc1 | x | x | n | n | x
CC(C)Oc1ccc(C(CC(=O)O)NC(=O)c2cccs2)cc1 (stereo not given) | x | x | n | n | x
Cc1ccnc(NC(=O)CCc2c(C)nc3ncnn3c2C)c1 | n | n | n | n | n
